Records with an inconclusive call do not appear. Calls of active or inactive are those of the source. Calls come from the whole dose curve; as a rule, active = well fitted inhibition curve with a large enough effect; inconclusive = small, poorly fitted or top-dose-only effect; inactive = flat fitted curve, though single readings scatter. Peptide text beside a SMILES is read from it.
Columns and labels:
Experiment in all cases: qHTS profiling for inhibitors of Plasmodium falciparum proliferation (AID 504749); note: nearly all actives have a fitted effect of over 60% in size
Conditions in all cases: P. falciparum in erythrocytes, SYBR Green DNA, 72 h; series mostly up to 28.7 µM
CP247 = tested on: CP247
Outline: (§1)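 In a 72 h erythrocytic culture (37 C, humidified, 5% CO2) at 2.5% hematocrit and 0.3% starting parasitemia, compounds were tested; SYBR Green I in detergent lysis buffer stained parasite DNA overnight.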

CP250 = tested on: CP250
Outline: as §1

CP252 = tested on: CP252
Outline: as §1

CP256 = tested on: CP256
Outline: as §1

CP260 = tested on: CP260
Outline: as §1

CP262 = tested on: CP262
Outline: as §1

CP265 = tested on: CP265
Outline: as §1

CP266 = tested on: CP266
Outline: as §1

CP268 = tested on: CP268
Outline: as §1

CP269 = tested on: CP269
Outline: as §1

Measured: Potency
Potency is the fitted concentration of half-maximal effect.

Cc1cc2c(s1)Nc1ccccc1N=C2N1CCN(C)CC1
inactive: all assays above

C[C@]12CCC(=O)C=C1CC[C@@H]1[C@H]2[C@@H](O)C[C@@]2(C)[C@H]1CC[C@]2(O)C(=O)CO
inactive: all assays above

N=C(N)c1ccc2cc(OC(=O)c3ccc(N=C(N)N)cc3)ccc2c1
active: CP247 8.91 µM
inactive: CP250

Cc1ccc(C)c(OCCCC(C)(C)C(=O)O)c1
inactive: all assays above

O=C(O)c1cccnc1Nc1cccc(C(F)(F)F)c1
inactive: all assays above

CCCCc1ccc2nc(NC(=O)OC)[nH]c2c1
inactive: all assays above

COc1cc(OC)c(C(=O)CCCN2CCCC2)c(OC)c1
inactive: all assays above

Nc1ccn([C@@H]2O[C@H](CO)[C@@H](O)C2O)c(=O)n1 (stereo not given in full)
inactive: all assays above

CC(C)[C@H](N)C(=O)OCCOCn1cnc2c(=O)[nH]c(N)nc21
inactive: all assays above

O=C(O)CCNC(=O)c1ccc(N=Nc2ccc(O)c(C(=O)O)c2)cc1
inactive: all assays above

CCOC(=O)c1c(C)n(C)c2ccc(O)cc12
inactive: all assays above

CCOc1cc(CC(=O)N[C@@H](CC(C)C)c2ccccc2N2CCCCC2)ccc1C(=O)O
inactive: all assays above

CC1(C)CCC(C)(C)c2cc(NC(=O)c3ccc(C(=O)O)cc3)ccc21
inactive: all assays above

COC(=O)C1=C(C)NC(C)=C(C(=O)OCCCN2CCC(c3ccccc3)(c3ccccc3)CC2)C1c1cccc([N+](=O)[O-])c1 (stereo not given)
active: CP247 6.31 µM | CP250 7.08 µM | CP252 5.01 µM | CP256 7.08 µM | CP260 2.82 µM | CP262 6.01 µM | CP265 7.94 µM | CP266 9.53 µM | CP268 9.53 µM | CP269 4.78 µM

Cc1c(OCC(F)(F)F)ccnc1CS(=O)c1nc2ccccc2[nH]1 (stereo not given)
inactive: all assays above

CCCCN(CCCC)CCC(O)c1cc2c(Cl)cc(Cl)cc2c2cc(C(F)(F)F)ccc12 (stereo not given)
active: CP247 0.0178 µM | CP250 0.0316 µM | CP252 0.0158 µM | CP256 0.141 µM | CP260 0.0063 µM | CP262 0.0181 µM | CP265 0.0316 µM | CP266 0.0907 µM | CP268 0.051 µM | CP269 0.0161 µM

O=C(O)c1cccc(-c2noc(-c3ccccc3F)n2)c1
inactive: all assays above

CC(C)(S)[C@@H](N)C(=O)O
inactive: all assays above

O=P(O)(O)C(O)(Cn1ccnc1)P(=O)(O)O
inactive: all assays above

O=C(O)c1cc(=O)c2c(OCC(O)COc3cccc4oc(C(=O)O)cc(=O)c34)cccc2o1
inactive: all assays above

CCN(CCO)CCCC(C)Nc1ccnc2cc(Cl)ccc12 (stereo not given)
inactive: all assays above

Nc1cccc2c1CN(C1CCC(=O)NC1=O)C2=O (stereo not given)
inactive: all assays above

N=C(N=C(N)N)N1CCOCC1
inactive: all assays above

COc1cc2c(cc1OC)C1CC(=O)C(CC(C)C)CN1CC2 (stereo not given)
inactive: all assays above

COC(=O)[C@H](Cc1ccccc1)NC(=O)[C@@H](N)CC(=O)O (H-Asp-Phe-OMe)
inactive: all assays above

CCCCCCCCCCCCCCCCCCCCCCO
inactive: all assays above

Nc1ccc(S(N)(=O)=O)cc1
inactive: all assays above

CCCc1cc(=O)[nH]c(=S)[nH]1
inactive: all assays above

Clc1ccc(C(Cn2ccnc2)OCc2ccsc2Cl)c(Cl)c1 (stereo not given)
active: CP247 5.01 µM | CP250 11.2 µM | CP252 7.94 µM | CP256 10 µM | CP260 11.2 µM | CP262 13.5 µM | CP265 7.94 µM | CP268 12 µM | CP269 6.75 µM

CN(C)C(=O)COC(=O)Cc1ccc(OC(=O)c2ccc(N=C(N)N)cc2)cc1
inactive: all assays above

Cc1nc2n(c(=O)c1CCN1CCC(c3noc4cc(F)ccc34)CC1)CCCC2
not listed: CP260
inactive: all other assays above

CS(=O)(=O)OCCCCOS(C)(=O)=O
inactive: all assays above

N[C@@H](Cc1cc(I)c(Oc2cc(I)c(O)c(I)c2)c(I)c1)C(=O)O
inactive: all assays above

Nc1cc(C(Cl)=C(Cl)Cl)c(S(N)(=O)=O)cc1S(N)(=O)=O
inactive: all assays above

Cc1cc2cc3c(C)cc(=O)oc3c(C)c2o1
inactive: all assays above

O=C1c2ccccc2-c2n[nH]c3cccc1c23
inactive: all assays above

Source: PubChem BioAssay (NCATS)
